Measurements reported in publication PMC5540273 (PLoS ONE, 2017).

What was measured:
Conditions in all cases: concentration: 1 μM, replicates: in singlicate; n = 1
[1] = system: SRMS
[2] = system: SRPK1
[3] = system: SRPK2
[4] = system: SRPK3
[5] = system: STK16
[6] = system: STK33
[7] = system: STK35
[8] = system: STK36
[9] = system: STK39
[10] = system: SYK
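Further: KINOMEscan kinase panel screen.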

SMILES | %Inh [1] [%] | %Inh [2] [%] | %Inh [3] [%] | %Inh [4] [%] | %Inh [5] [%] | %Inh [6] [%] | %Inh [7] [%] | %Inh [8] [%] | %Inh [9] [%] | %Inh [10] [%]
Cl.Fc1ccccc1COc1ccc(Nc2ncnc3ccc(-c4nnc(C(F)(F)F)o4)cc23)cc1Cl [GW424170] | 0 | 0 | 3 | 0 | 0 | 0 | 0 | 0 | 0 | 0
CNc1nccc(-c2c(-c3ccc(F)cc3)ncn2CCCN2CCOCC2)n1 [SB-222516] | 0 | 19 | 0 | 0 | 0 | 21 | 0 | 0 | 8 | 0
CC(=O)Nc1n[nH]c2ncc(-c3ccccc3)cc12 [SB-548492] | 25 | 25 | 0 | 20 | 26 | 0 | 10 | 12 | 0 | 2
COC(=O)c1c(-c2ccccc2)c2cc(Cl)ccc2c(=O)n1Cc1ccc(S(C)(=O)=O)cc1 | 0 | 10 | 6 | 0 | 0 | 0 | 15 | 15 | 0 | 3
CS(=O)(=O)CCNCc1nc(-c2ccc3ncnc(Nc4ccc(OCc5cccc(F)c5)c(Cl)c4)c3c2)cs1.Cl [GW583340] | 0 | 2 | 0 | 0 | 8 | 0 | 0 | 0 | 1 | 18
FC(F)(F)c1ccc(-c2cc(-c3c[nH]nc3-c3ccccn3)ccn2)cc1 [GW599550] | 0 | 24 | 13 | 2 | 10 | 0 | 0 | 0 | 0 | 44
Cc1ccc(C)c(NC(=O)NCCNc2ccnc(Nc3ccc(F)cc3)n2)c1 [GSK1379878] | 0 | 0 | 0 | 0 | 100 | 0 | 0 | 0 | 0 | 17
Cl.c1ccc(Cn2ncc3cc(Nc4ncnc5ccccc45)ccc32)cc1 [GW273749] | 0 | 16 | 0 | 0 | 40 | 0 | 0 | 0 | 0 | 18
Cl.Cn1ccc(-c2cccc(Nc3ccnc4cc(-c5nccs5)ccc34)c2)n1 [GW525701] | 0 | 0 | 51 | 0 | 4 | 0 | 0 | 0 | 6 | 0
CCCc1ccc(S(=O)(=O)NC2CCN(c3ccnc(Nc4ccc(OC)cc4)n3)C2)cc1 (stereo not drawn) [GSK1379737] | 0 | 28 | 28 | 0 | 1 | 0 | 0 | 15 | 17 | 18
Cl.Cl.c1ccc(-c2cc3ccncc3cc2OC2CCNCC2)cc1 [GSK1122999] | 0 | 3 | 0 | 0 | 0 | 100 | 0 | 88 | 0 | 19
c1ccc(-c2ccc3c(-c4ccnc(Nc5ccc6c(c5)OCCO6)n4)cnn3n2)cc1 [GW818941] | 0 | 48 | 0 | 21 | 95.8 | 17 | 8 | 25 | 22 | 7
FC(F)(F)c1cc(Nc2nccc(-c3c(-c4ccc(Cl)cc4)nn4ncccc34)n2)ccc1Cl [GW829351] | 27 | 0 | 7 | 4 | 0 | 0 | 0 | 21 | 0 | 2
O=C(Nc1ccccc1F)NC1CCN(c2ccnc(Nc3ccc(F)cc3)n2)C1 (stereo not drawn) [GSK1379722] | 0 | 0 | 0 | 3 | 0 | 0 | 0 | 0 | 29 | 10
Nc1nc(-c2ccc3c(N)n[nH]c3c2)cc(N2CCC[C@@H](C(=O)Nc3ccccc3)C2)n1.O=C(O)C(F)(F)F.O=C(O)C(F)(F)F [GSK2288359] | 0 | 34 | 0 | 25 | 18 | 0 | 0 | 0 | 1 | 0
Fc1cccc(COc2ccc(Nc3ncnc4sc(-c5ccc[nH]5)cc34)cc2Cl)c1 [GW707818] | 14 | 19 | 3 | 0 | 26 | 8 | 0 | 0 | 9 | 13
CC(C)N1CCC(n2cnc(-c3ccc(F)cc3)c2-c2ccnc(N)n2)CC1 [SB-223132] | 0 | 0 | 45 | 6 | 0 | 0 | 0 | 26 | 0 | 19

SMILES | %Inh [1] [%] | %Inh [2] [%] | %Inh [3] [%] | %Inh [4] [%] | %Inh [5] [%] | %Inh [6] [%] | %Inh [7] [%] | %Inh [8] [%] | %Inh [9] [%] | %Inh [10] [%]
Fc1ccc(-c2ncn(CCCNCc3ccccc3)c2-c2ccncc2)cc1 | 0 | 31 | 4 | 23 | 0 | 0 | 0 | 20 | 0 | 23
COc1ccc(-c2oc3ncnc(N)c3c2-c2ccc(OC)cc2)cc1 [SB-589132] | 6 | 30 | 53 | 0 | 57 | 0 | 0 | 0 | 24 | 20
Nc1nc(-c2cccnc2)c(-c2ccnc3ccccc23)s1 [GW684083] | 0 | 3 | 4 | 18 | 17 | 14 | 0 | 0 | 0 | 34
O=C(c1ccc(-c2cc(-c3c[nH]nc3-c3ccccn3)ccn2)cc1)N1CCCC1 [GW792479] | 0 | 0 | 64 | 26 | 16 | 0 | 0 | 0 | 0 | 20
COc1ccc(NC(=O)c2ccc(-c3cc(-c4nnc(C)o4)ccc3C)cc2)cc1 [GW595885] | 0 | 0 | 0 | 8 | 7 | 0 | 0 | 0 | 21 | 27
COc1ccc(Nc2nccc(N3CCC(NC(=O)Nc4ccc5c(c4)OCO5)C3)n2)cc1 (stereo not drawn) [GSK1379745] | 0 | 29 | 3 | 17 | 0 | 3 | 8 | 0 | 17 | 40
Nc1nccc2scc(-c3ccc4c(c3)CCN4C(=O)Cc3cc(F)ccc3F)c12 [GSK2587663] | 0 | 8 | 0 | 0 | 11 | 0 | 0 | 0 | 6 | 22
NC(=O)c1sc(-n2cnc3ccccc32)cc1OCc1ccccc1F [GSK1024306] | 0 | 50 | 0 | 16 | 0 | 0 | 0 | 0 | 4 | 7
Cl.c1ccc(Cn2ccc3cc(Nc4ncnc5ccccc45)ccc32)cc1 [GW275568] | 15 | 11 | 0 | 0 | 19 | 0 | 0 | 20 | 18 | 26
COc1ccc(NC(=O)Nc2ccc(C)c(-c3ccc(C(=O)Nc4ccncc4)cc3)c2)cc1 [GSK1398475] | 0 | 0 | 0 | 0 | 0 | 0 | 0 | 0 | 0 | 0
OCCOCCn1ccc2ncnc(Nc3ccc(Oc4cccc(Cl)c4)c(Cl)c3)c21 | 0 | 0 | 0 | 0 | 0 | 0 | 0 | 0 | 0 | 26
CN1CCC(n2cnc(-c3ccc(F)cc3)c2-c2ccnc(NC3CCNCC3)n2)CC1 [SB-229482] | 28 | 0 | 27 | 16 | 12 | 0 | 0 | 24 | 47 | 0
O=C(CCO)NCCn1ccc2ncnc(Nc3ccc(Oc4cccc(C(F)(F)F)c4)c(Cl)c3)c21 | 0 | 0 | 0 | 4 | 8 | 0 | 5 | 0 | 0 | 4
Nc1n[nH]c2nnc(-c3ccccc3)cc12 [SB-517389] | 0 | 20 | 0 | 1 | 0 | 0 | 0 | 0 | 13 | 5
C[C@H]1CC[C@@H](C(=O)Nc2ccccc2)CN1c1cc(-c2ccc3c(N)n[nH]c3c2)nc(N)n1 [GSK2283293] | 19 | 54 | 0 | 16 | 0 | 0 | 0 | 0 | 0 | 4
COc1cc2ncnc(Nc3ccc(OCc4ccccc4Br)c(Cl)c3)c2cc1OC.Cl [GI261590] | 0 | 0 | 32 | 5 | 6 | 0 | 18 | 0 | 7 | 33
